DT40 TDP1 CPT: qHTS for Inhibitors of human tyrosyl-DNA phosphodiesterase 1 (TDP1): qHTS in cells in presence of CPT | Potency, µM (highest dose often 46.2 µM), without a hit: top-dose activity change, negative = growth inhibition, usual class: inhibitors | chicken DT40 Tdp1-/-;hTDP1 cells + 20 nM CPT, ATP luminescence, 48 h | 12% of 420,000 active | AID 686979, 2013; further: nearly all actives have a fitted effect of over 55% in size
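Chicken DT40 Tdp1-/- cells complemented with human TDP1, 400 cells/well, exposed to compounds plus 20 nM camptothecin for at least 48 h at 37 C; viability read as ATP content by CellTiter-Glo luminescence.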
TDP1 block: qHTS Assay for Inhibitors of Tyrosyl-DNA Phosphodiesterase (TDP1); recombinant TDP1, AlphaScreen DNA substrate cleavage; Potency, µM (doses to about 130 µM), without a hit: at the top dose activity change, negative = inhibition, most hits filed as inhibitors; 0.28% of 350,000 active; AID 485290, 2010; further: nearly all actives have a fitted effect of over 40% in size
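Recombinant E. coli-expressed Tdp1 (1 nM) preincubated with compound 15 min at RT, then 5'-biotin/3'-phosphotyrosine-FITC DNA substrate (15 nM) added for 5 min. AlphaScreen beads (10 ug/ml) added, 10 min RT; tyrosine-FITC cleavage read as signal loss.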
KAT2A inh: qHTS Assay for Inhibitors of GCN5L2; AID 504327, 2011; 0.21% of 390,000 active; Potency, µM (doses to about 58.9 µM), for the others: at the highest dose activity change, negative = inhibition, most hits filed as inhibitors; Histone acetyltransferase KAT2A (Homo sapiens), Q92830; GCN5L2 HAT assay, ThioGlo1 CoA-SH fluorescence
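Enzyme at 20nM final was mixed with library compounds for 15 min at room temperature. Peptide H3(1-25) at 75uM, acetyl-CoA at 70uM and ThioGlo1 at 50uM were then added. Plates were read immediately and after 20 min (Ex340nm/Em540nm).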
TDP1 cell noCPT: qHTS for Inhibitors of human tyrosyl-DNA phosphodiesterase 1 (TDP1): qHTS in cells in absence of CPT; DT40 Tdp1-/- hTDP1 cells, no CPT, ATP luminescence, 48 h; Potency, µM (doses to about 46.2 µM), inactives show at the top dose activity change, negative = growth inhibition, usual class: inhibitors; 15% of 420,000 active; AID 686978, 2013; further: nearly all actives have a fitted effect of over 55% in size
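No-CPT arm: Tdp1-/-;hTDP1 DT40 cells (400/well) plus compounds, incubated ≥48 hr at 37 °C. Readout CellTiter-Glo luminescence.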
PLK1 PBD inh: qHTS for Inhibitors of PLK1-PDB (polo-like kinase 1 - polo-box domain): Primary Screen | Serine/threonine-protein kinase PLK1 (Homo sapiens), P53350 | Plk1 PBD binding of FITC phosphopeptide, fluorescence polarization | Potency, µM, without a hit: max response, negative = inhibition, usual class: inhibitors | 2.8% of 360,000 active | AID 720504, 2013; further: series mostly up to about 57 µM; nearly all actives have a fitted effect of over 65% in size
Target sequence (P53350 whole entry, looked up, the tested form may be a part): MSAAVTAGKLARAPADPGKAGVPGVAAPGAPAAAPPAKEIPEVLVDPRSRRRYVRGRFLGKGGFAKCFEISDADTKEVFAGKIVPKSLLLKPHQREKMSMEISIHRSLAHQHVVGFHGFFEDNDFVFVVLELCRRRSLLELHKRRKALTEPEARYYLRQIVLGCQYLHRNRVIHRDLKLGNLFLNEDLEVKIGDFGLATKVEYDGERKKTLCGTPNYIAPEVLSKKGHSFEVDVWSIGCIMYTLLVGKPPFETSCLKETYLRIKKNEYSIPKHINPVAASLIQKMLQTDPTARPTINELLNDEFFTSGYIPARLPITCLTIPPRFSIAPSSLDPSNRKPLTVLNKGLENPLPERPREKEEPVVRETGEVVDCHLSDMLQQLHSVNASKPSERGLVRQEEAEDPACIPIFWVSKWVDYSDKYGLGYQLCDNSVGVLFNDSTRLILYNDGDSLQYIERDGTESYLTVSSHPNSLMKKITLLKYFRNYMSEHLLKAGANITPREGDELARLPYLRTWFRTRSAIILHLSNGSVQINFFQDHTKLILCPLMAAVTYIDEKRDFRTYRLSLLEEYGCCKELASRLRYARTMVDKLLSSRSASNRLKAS
VDR inhibitor: Inhibitors of the vitamin D receptor (VDR): qHTS; Vitamin D3 receptor (Homo sapiens), P11473; VDR-SRC2-3 peptide fluorescence polarization, 2 h; Potency, µM, for inactives: max response, negative = inhibition, hits mostly inhibitors; 0.93% of 400,000 active; AID 504847, 2011
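Measured by FP: displacement of SRC2-3 coactivator peptide from VDR by library compounds, following a two-hour ambient incubation.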
* hit, by the source's call; [ ] = another dose, or the depositor's remark. Most compounds without a hit are left out; they make up all but 18% or so of the library. The call rests on the fitted dose curve; in most records, active means well fitted curve in the direction sought with a large enough effect; inconclusive means small, poorly fitted or top-dose-only effect, or another doubt; inactive means no such curve, though single readings can be large; an effect the other way counts as inactive or inconclusive. On the % scale 0 is the no-effect control and ±100 the full control effect; potency means the concentration at half of the fitted maximal effect.

CCOC(=O)c1nnn(-c2nonc2-n2cccc2)c1CCl was read as DT40 TDP1 CPT 4.6µM*, TDP1 block -2%, KAT2A inh 0%, TDP1 cell noCPT 6.5µM*, PLK1 PBD inh -10% and VDR inhibitor 1%.
`CC(=O)Nc1cccc(-c2ccnc3c2CC(C(=O)NCc2ccc(F)c(F)c2)O3)c1` (centres undefined) gave DT40 TDP1 CPT 3.3µM*, TDP1 cell noCPT 3.3µM* and PLK1 PBD inh -1%.
For O=[N+]([O-])c1ccc(CN2CC(N3CCC(Cc4ccccc4)CC3)CS2(=O)=O)cc1 (centres undefined) the results were DT40 TDP1 CPT 16µM*, TDP1 cell noCPT 16µM* and PLK1 PBD inh -10%.
`NC(=O)c1sc2nnc(-c3ccccc3)c(-c3ccccc3)c2c1N` gave DT40 TDP1 CPT inconclusive, KAT2A inh 0%, TDP1 cell noCPT 15µM*, PLK1 PBD inh inconclusive and VDR inhibitor -8%.
For CCOC(=O)c1ccccc1NC(=O)CSc1ncc2c(n1)-c1ccccc1N(CC)S2(=O)=O the results were DT40 TDP1 CPT inconclusive, TDP1 block 0%, KAT2A inh 0%, TDP1 cell noCPT 16µM* and VDR inhibitor 7%.
CCOC(=O)N1CCN(C(=O)c2ccc3[nH]c(C)c(C)c3c2)CC1 was read as DT40 TDP1 CPT -23%, TDP1 block 4%, KAT2A inh 1%, TDP1 cell noCPT -27%, PLK1 PBD inh 4% and VDR inhibitor 0%.
`CC1=Nc2cc(C(=O)NCC3CCCO3)ccc2Sc2ccc(Br)cc21` (centres undefined) gave DT40 TDP1 CPT 3.7µM*, KAT2A inh -3%, TDP1 cell noCPT 5.8µM*, PLK1 PBD inh -16% and VDR inhibitor -27%.
Screening CCn1ccc2cc(S(=O)(=O)N3CCC(C(=O)NCC(C)c4ccccc4)CC3)ccc21 (centres undefined) returned DT40 TDP1 CPT 23µM*, TDP1 block 8%, KAT2A inh -13%, TDP1 cell noCPT inconclusive and VDR inhibitor 15%.
For Cc1ccc(S(=O)(=O)c2c(N)n(Cc3ccco3)c3nc4ccccc4nc23)cc1 the results were DT40 TDP1 CPT inconclusive, TDP1 block 0%, KAT2A inh -27%, TDP1 cell noCPT 18µM*, PLK1 PBD inh -25% and VDR inhibitor 73%.
For CC1(C)C(CSc2nc3ccccc3[nH]2)C1(Cl)Cl (centres undefined) the results were DT40 TDP1 CPT 23µM*, TDP1 block -3%, KAT2A inh -6%, TDP1 cell noCPT inconclusive, PLK1 PBD inh -1% and VDR inhibitor 1%.
`COc1ccc(NC(=O)Cc2coc3cc(C)cc(C)c23)c(OC)c1` gave DT40 TDP1 CPT 21µM*, TDP1 block 5%, KAT2A inh 1%, TDP1 cell noCPT inconclusive and VDR inhibitor 9%.

Source: PubChem BioAssay
